The nature of test [1]: Quantitative High-Throughput drug screen in 47 multiple myeloma cell lines against the NCATS MIPE library collection: XG6_PLB cell viability assay (AID 1919865). Also: nearly all actives have a fitted effect of over 40% in size. The following applies: XG6 myeloma viability, CellTiter-Glo ATP luminescence, 48 h; series mostly up to 45.8 µM. Put shortly:
(§1)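 Readout: median RLU from CellTiter-Glo after 5 min at room temperature. Preceding step was 48 h drug treatment of 500 cells/well at 37 °C, 5% CO2, with DMSO-only and media-only control wells.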
A general note: ATP-based viability assays read luminescence as a measure of living cells.

The nature of test [2]: Quantitative High-Throughput drug screen in 47 multiple myeloma cell lines against the NCATS MIPE library collection: VP6_DJ cell viability assay (AID 1919867). Also: nearly all actives have a fitted effect of over 40% in size. The following applies: ATP luminescence, 48 h; series mostly up to 45.8 µM. Put shortly:
as §1

Test [3] is described as follows: Quantitative High-Throughput drug screen in 47 multiple myeloma cell lines against the NCATS MIPE library collection: PE2_PLB cell viability assay (AID 1919869). Also: nearly all actives have a fitted effect of over 35% in size. Particulars: PE2_PLB myeloma cells viability, ATP luminescence, 48 h; series mostly up to 45.8 µM. In outline: as §1
Test [4] in a line: Quantitative High-Throughput drug screen in 47 multiple myeloma cell lines against the NCATS MIPE library collection: RPMI8226_ATCC cell viability assay (AID 1919871). Also: nearly all actives have a fitted effect of over 30% in size. Particulars: RPMI8226 myeloma viability, CellTiter-Glo ATP luminescence, 48 h; series mostly up to 45.8 µM. In outline:
as §1

Test [5] can be described thus: Quantitative High-Throughput drug screen in 47 multiple myeloma cell lines against the NCATS MIPE library collection: OPM2_DSMZ cell viability assay (AID 1919872). Also: nearly all actives have a fitted effect of over 30% in size. Particulars: OPM2 myeloma viability, CellTiter-Glo ATP luminescence, 48 h; series mostly up to 45.8 µM. Put shortly: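 Luminescent ATP measurement with CellTiter-Glo gives viability, scaled between DMSO-only wells (100%) and media-only wells (0%). Cells, 500 per well, faced library compounds for 48 hours at 37C.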

Test [6] in a line: Quantitative High-Throughput drug screen in 47 multiple myeloma cell lines against the NCATS MIPE library collection: KMS11_JCRBsus cell viability assay (AID 1919873). Also: nearly all actives have a fitted effect of over 50% in size. The following applies: KMS11 myeloma viability, CellTiter-Glo ATP luminescence, 48 h; series mostly up to 45.8 µM. In outline:
as §1

A short description of test [7]: Quantitative High-Throughput drug screen in 47 multiple myeloma cell lines against the NCATS MIPE library collection: UTMC2_PLB cell viability assay (AID 1919868). Also: nearly all actives have a fitted effect of over 55% in size. Particulars: CellTiter-Glo ATP luminescence, 48 h; viability (% of DMSO control): at 45.8 µM (top of the series). In outline:
as §1

Test [8] in a line: Quantitative High-Throughput drug screen in 47 multiple myeloma cell lines against the NCATS MIPE library collection: PCM6_Riken cell viability assay (AID 1919870). Also: nearly all actives have a fitted effect of over 30% in size. The following applies: CellTiter-Glo ATP, 48 h; series mostly up to 45.8 µM. In outline:
as §1

Test [9] in a line: Quantitative High-Throughput drug screen in 47 multiple myeloma cell lines against the NCATS MIPE library collection: XG1_PLB cell viability assay (AID 1919866). Also: nearly all actives have a fitted effect of over 35% in size. Particulars: CellTiter-Glo ATP, 48 h; series mostly up to 45.8 µM. Put shortly:
as §1

Results filed as inconclusive are left out. Active and inactive are the calls of the source. Calls follow the shape of the dose curve; as a rule, active = well fitted cell-killing curve with a large enough effect; inconclusive = small, poorly fitted or top-dose-only effect, or effect the other way; inactive = no such curve, though single readings can be large or run the other way.
Potency is read from the fitted curve at half-maximal effect.

On to `CC1(C)O[C@@H]2C[C@H]3[C@@H]4CCC5=CC(=O)C=C[C@]5(C)[C@@H]4[C@@H](O)C[C@]3(C)[C@]2(C(=O)CO)O1`, for which the Potency entry in test [1], in [3] and in test [5] was “inactive” throughout. Further, the Potency was 18.7 µM (active) in test [2], 0.0332 µM (active) in [4] and 0.0332 µM (active) in test [6].
As to `CC1=C(C(=O)Nc2cc3cn[nH]c3cc2F)C(c2ccc(Cl)cc2F)N=C(c2ccnc(Cl)c2)N1` (stereo not drawn), the Potency is 14.8 µM (active) in [1]; 18.7 µM (active) in test [2]; 3.72 µM (active) in test [7]; 6.62 µM (active) in test [8]; 14.8 µM (active) in [6].
With `Nc1cccc2c1C(=O)N(C1CCC(=O)NC1=O)C2=O` (stereo not drawn), the Potency entry in test [1], in test [3] and in [8] was “inactive” in each case. The Potency in test [5] was 0.0012 µM (active).
Turning to `Cn1cc(C[C@@H](N)C(=O)O)c2ccccc21`, the Potency result in test [1], in test [9], in [3], in [4], in test [5] and in [6] was “inactive” each time.
Consider `C[C@@H](Cc1cc2c(c(C(N)=O)c1)N(CCCO)CC2)NCCOc1ccccc1OCC(F)(F)F`, for which the Potency result in test [1], in [3], in [8], in test [4], in [5] and in [6] was “inactive” in each case.
With `CC(=O)NC(CS)C(=O)O` (stereo not drawn), the Potency result in test [9], in [2], in test [3], in [8] and in test [4] was “inactive” throughout.
As to `COc1cc(OC)c(NC(=O)Nc2cc(C)on2)cc1Cl`, the Potency entry in [1], in test [9], in [3], in [8] and in test [5] was “inactive” each time.
For `C[C@]12C=CC(=O)N[C@@H]1CC[C@H]1[C@H]3CC[C@@H](C(=O)Nc4cc(C(F)(F)F)ccc4C(F)(F)F)[C@@]3(C)CC[C@@H]12`, the Potency in test [1] was 16.6 µM (active); in test [9], 13.2 µM (active); in test [8], 4.69 µM (active); in test [5], 10.5 µM (active). For the same molecule, the Potency entry in test [7] and in [6] was “inactive” each time.
`CC(=O)C1=C(O)C=C2Oc3c(C(C)=O)c(O)c(C)c(O)c3C2(C)C1=O` (stereo not drawn): the Potency result in test [9], in [2], in [7], in test [3], in test [8] and in test [4] was “inactive” in each case. Besides, the Potency entry in test [5] and in [6] was “inactive” in each case.
As for `Cc1cc(O)c2c(c1)C(=O)c1cccc(O)c1C2=O`, the Potency entry in test [1], in [9], in test [3], in [8], in test [4] and in test [5] was “inactive” in each case. Moreover, the Potency result in [6] is “inactive”.
Take `CC(=CC(=O)Nc1ccccc1C(=O)O)c1ccc2ccccc2c1`: the Potency in test [1] is 7.43 µM (active); in test [2] it was 18.7 µM (active); in [3], 23.5 µM (active). Besides, the Potency entry in test [5] and in test [6] was “inactive” throughout.
As for `CN(N=O)C(=O)N[C@H]1C(O)OC(CO)[C@@H](O)[C@H]1O` (stereo partly drawn), the Potency result in test [1], in test [9], in [3], in [8] and in test [4] was “inactive” each time.
For the molecule `COC1=C(OC)C(=O)C(CC=C(C)CCC=C(C)CCC=C(C)CCC=C(C)CCC=C(C)CCC=C(C)CCC=C(C)CCC=C(C)CCC=C(C)CCC=C(C)C)=C(C)C1=O`, the Potency result in [1], in test [9], in [7], in [3], in [8] and in [5] was “inactive” each time.
For the molecule `OCC(O)C(O)C(O)CO` (stereo not drawn), the Potency result in test [1], in test [9], in test [3], in [8] and in test [5] was “inactive” each time.
Regarding `COC(=O)[C@H](CCCN=C(N)N)NS(=O)(=O)c1ccc(C)cc1`, in [1], the Potency is 11.8 µM (active). The Potency entry in test [3], in test [8] and in test [6] was “inactive” each time.
As to `CN1[C@H]2CC(OC(=O)[C@@H](CO)c3ccccc3)C[C@H]1[C@H]1O[C@H]12` (stereo partly drawn), the Potency entry in test [1], in [9], in test [3], in [8], in [4] and in [5] was “inactive” each time. The Potency entry in test [6] is “inactive”.
For `NC(=O)c1cccc(-c2cccc(OC(=O)NC3CCCCC3)c2)c1`, the Potency result in test [1], in test [2], in test [7], in test [3], in [8] and in [4] was “inactive” each time. Moreover, the Potency entry in test [5] and in [6] was “inactive” each time.
Consider `O=c1c(O)c(-c2ccc(O)c(O)c2)oc2cc(O)ccc12`, for which the Potency in test [9] is 13.2 µM (active); in test [2] it was 14.8 µM (active); in [7] it was 13.2 µM (active); in test [3], 14.8 µM (active); in [8], 9.35 µM (active); in [5] it was 23.5 µM (active).
For `CCN(CC)Cc1ccc2cc(COC(=O)Nc3ccc(C(=O)NO)cc3)ccc2c1`, the Potency was 0.833 µM (active) in test [9]; 0.132 µM (active) in [2]; 0.148 µM (active) in test [7]; 0.935 µM (active) in [3]; 0.833 µM (active) in test [8]; 1.05 µM (active) in test [4]. Also, the values for the Potency in test [5] and in test [6] were 0.833 µM (active) and 0.526 µM (active), respectively.
In the case of `C[C@@H]1[C@H](C)CC[C@]2(C(=O)O)CC[C@]3(C)C(=CC[C@@H]4[C@@]5(C)C[C@@H](O)[C@H](O)[C@@](C)(CO)[C@H]5CC[C@]43C)[C@@H]12`, the Potency entry in test [9], in test [2], in [7], in test [3], in test [8] and in [6] was “inactive” each time.
`CCCc1nc(C(C)(C)O)c(C(=O)O)n1Cc1ccc(-c2ccccc2-c2nn[nH]n2)cc1`: the Potency result in test [1], in [9], in test [3], in test [8], in [4] and in test [5] was “inactive” throughout. Further, the Potency result in test [6] was “inactive”.
On to `O=C(NC1CC1)c1cccc(-c2ccc3c(NC(=O)C4CC4)n[nH]c3c2)c1`, for which the Potency was 1.48 µM (active) in [1]; 1.05 µM (active) in test [9]; 9.35 µM (active) in test [2]; 14.8 µM (active) in test [5]; 7.43 µM (active) in test [6].
Turning to `O=C(Nc1nnc(-c2ccco2)o1)c1cc(-c2ccccc2)nc2ccccc12`, the Potency in test [9] was 13.2 µM (active); in [2], 14.8 µM (active); in test [7], 14.8 µM (active); in [3] it was 18.7 µM (active); in test [8], 18.7 µM (active); in [4] it was 13.2 µM (active).
For `Cc1cc(Nc2ncc3c(n2)N(C)C(=O)N(c2cc(NC(=O)c4cccc(C(F)(F)F)c4)ccc2C)C3)n(C)n1`, the Potency in test [9] is 2.35 µM (active); in [2] it was 0.935 µM (active); in [7] it was 0.418 µM (active); in test [3], 0.743 µM (active); in [8] it was 1.87 µM (active); in [5], 0.743 µM (active). Also, in [6], the Potency was 0.235 µM (active).
In the case of `C=CC1=C(C(=O)O)N2C(=O)[C@@H](NC(=O)C(=NO)c3csc(N)n3)[C@H]2SC1`, the Potency entry in test [1], in test [9], in test [3], in test [4] and in test [5] was “inactive” each time. Besides, the Potency in [8] is 11.8 µM (active).
For `CON=C(C(=O)N[C@@H]1C(=O)N2C(C(=O)O)=C(Cn3ccc(=N)n3CCO)CS[C@H]12)c1csc(N)n1`, the Potency result in [1], in test [3], in [8], in test [4], in [5] and in [6] was “inactive” in each case.
Regarding `CN(C)c1ccc(C(=O)NCCCCCCC(=O)NO)cc1`, the Potency in test [9] was 1.18 µM (active); in [2] it was 0.148 µM (active); in [7], 0.332 µM (active); in test [3], 2.35 µM (active); in test [8] it was 0.662 µM (active); in test [4], 1.87 µM (active). The Potency in test [5] was 0.935 µM (active); in test [6] it was 0.743 µM (active).
Take `C=CC(=O)N1CCc2ccc(-n3c(=O)ccc4cnc5ccc(-c6cnn(C)c6)cc5c43)cc21`: the Potency in test [9] is 1.32 µM (active); in test [2] it was 2.96 µM (active); in test [7], 1.05 µM (active); in test [3], 1.66 µM (active); in test [8], 1.66 µM (active); in test [4], 1.05 µM (active). Moreover, the Potency in [6] was 0.418 µM (active).
For the molecule `FC(F)(F)c1ccc(Nc2nc3ccc(Oc4ccnc(-c5ncc(C(F)(F)F)[nH]5)c4)cc3[nH]2)cc1`, the Potency in test [1] was 16.6 µM (active); in test [9], 14.8 µM (active); in test [3], 26.4 µM (active); in test [8], 18.7 µM (active); in test [4], 26.4 µM (active).
`COc1ccc(Nc2nccc(NCCO)n2)cc1`: the Potency entry in test [9] and in [7] was “inactive” each time. Moreover, the Potency in [2] was 1.66 µM (active).
For `O=S(=O)(O)CCSSCCS(=O)(=O)O`, the Potency entry in test [1], in [8] and in test [5] was “inactive” in each case.
In the case of `C[N+](C)([O-])CCNc1ccc(NCC[N+](C)(C)[O-])c2c1C(=O)c1c(O)ccc(O)c1C2=O`, the Potency in test [1] is 13.2 µM (active). Also, the Potency result in test [2], in [3], in test [4] and in [6] was “inactive” in each case.
Consider `O=C(C[C@@H]1CC=CCCC(=O)O[C@H](c2ccccc2)CNC1=O)NCc1ccc(Cl)cc1`, for which the Potency in [1] is 6.62 µM (active); in test [2] it was 13.2 µM (active); in test [3], 9.35 µM (active); in test [8], 5.9 µM (active). Further, the Potency entry in [4], in test [5] and in [6] was “inactive” each time.

The values are drawn from PubChem BioAssay (NCATS).
